# Measurements from US20060069055, “Delivery of polynucleotides” (published 2006).
# Molecular target: NF-kB p50/p50 homodimer (Homo sapiens, UniProt P19838 P19838:1-433)
# Experiment: EMSA; Table 3 gives 92 for PO
# Settings: protein: extract; tags: nuclear extract of LPS-stimulated THP-1 cells; chain copies: 2 stated; dsDNA, one strand shown
# Excerpt: The EMSA assay was employed to characterize oligonucleotide decoys for the NF-κB transcription factor. […] Using the above modified oligonucleotides to compete for binding for the above-mentioned NF-κB family members, it was possible to compare the binding affinity of these oligonucleotides against the high affinity radiolabeled probe and each other. This assay has also enabled the design of a decoy which selectively binds particular members of the NF-κB family. By using increasing concentrations of various oligonucleotides, it was observed that, by deleting or changing targeted residues in the binding site, it was possible to specifically decrease the binding of the decoy molecule to p50/p50 homodimers, while retaining the affinity for p65/p50 and cRel/p50 heterodimers.
# The NF-κB gel shift assays (EMSA) were performed as follows. A double-stranded oligonucleotide containing a consensus NF-κB binding site (5′ […].GGC 3′) (SEQ ID NO: 26) was end-labeled with γ³²P-ATP using T4 Polynucleotide Kinase (Promega). […] The dried gels were imaged and quantitated using a Typhoon 8600 Phosphorlmager (Amersham) and ImageQuant software. […]
# Sequence of NF-kB p50/p50 homodimer (P19838 1-433, one chain of several): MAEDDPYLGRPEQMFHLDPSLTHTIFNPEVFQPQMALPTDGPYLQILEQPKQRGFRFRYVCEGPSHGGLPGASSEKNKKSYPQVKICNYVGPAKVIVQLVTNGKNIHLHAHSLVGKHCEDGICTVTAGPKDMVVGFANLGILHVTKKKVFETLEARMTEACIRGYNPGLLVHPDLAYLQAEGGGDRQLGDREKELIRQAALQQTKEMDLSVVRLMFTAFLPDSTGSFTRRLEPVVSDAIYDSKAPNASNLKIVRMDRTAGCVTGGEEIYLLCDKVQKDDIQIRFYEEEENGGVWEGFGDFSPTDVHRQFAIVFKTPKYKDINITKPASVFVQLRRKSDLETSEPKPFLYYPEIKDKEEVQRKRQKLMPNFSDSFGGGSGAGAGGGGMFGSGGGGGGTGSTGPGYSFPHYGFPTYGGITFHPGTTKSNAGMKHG
row,Sequence,IC50 [fold molar excess]
1,AGTTGAGGACTTTCCAGGC,96
